Measurements from the supplement of paper PMC8371130.
Where a name gives a salt, the structure may show the parent alone.

Each compound was assayed on HL-1 (assay: relative cell viability (CellTiter-Glo) vs DMSO control (% of DMSO control); higher = more viable cells). Conditions: oxygen condition: normoxia 72 h; 40 nM.
Method in brief: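 Compounds at 40, 200, 1000 or 5000 nM in 0.01% DMSO were added to HL-1 mouse atrial cardiomyocytes plated at 1000 cells per well in 384-well plates. The next day, cells were exposed to 1% O2 for 48 h and then reoxygenated for 24 h, or left in normoxia for the same time. Viability was read with CellTiter-Glo luminescence and normalised to vehicle-treated controls.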

Structure (SMILES) | relative cell viability
CC[C@H]1OC(=O)[C@H](C)[C@@H](O[C@H]2C[C@@](C)(OC)[C@@H](O)[C@H](C)O2)[C@H](C)[C@@H](O[C@@H]2O[C@H](C)C[C@H](N(C)C)[C@H]2O)[C@](C)(OC)C[C@@H](C)C(=O)[C@H](C)[C@@H](O)[C@]1(C)O [Clarithromycin] | 100
S=c1[nH]cnc2nc[nH]c12 [Mercaptopurine] | 103
CCOc1nc2cccc(C(=O)OC(C)OC(=O)OC3CCCCC3)c2n1Cc1ccc(-c2ccccc2-c2nn[nH]n2)cc1 (configuration not stated) [Candesartan cilexetil] | 98
NC12CC3CC(CC(C3)C1)C2 [Amantadine hydrochloride] | 102

Same assay, conditions: oxygen condition: normoxia 72 h; 200 nM

Structure (SMILES) | relative cell viability
NC(=O)NO [Hydroxyurea] | 103
Cc1onc(-c2ccccc2)c1C(=O)N[C@@H]1C(=O)N2[C@@H]1SC(C)(C)[C@@H]2C(=O)O [Oxacillin sodium monohydrate] | 101
CC(C)(C(=O)O)c1ccc(C(O)CCCN2CCC(C(O)(c3ccccc3)c3ccccc3)CC2)cc1 (configuration not stated) [Fexofenadine HCl] | 96.2
CN(C)CCCN1c2ccccc2CCc2ccccc21 [Imipramine HCl] | 101
CCC[C@H](N[C@@H](C)C(=O)N1[C@H](C(=O)O)C[C@@H]2CCCC[C@@H]21)C(=O)OCC [Perindopril Erbumine] | 111
COc1ccccc1OCCNCC(O)COc1cccc2[nH]c3ccccc3c12 (configuration not stated) [Carvedilol] | 105
NCC(=O)CCC(=O)O [5-Aminolevulinic acid hydrochloride] | 102
CCNC(=O)CCC/C=C\C[C@@H]1[C@@H](/C=C/[C@@H](O)CCc2ccccc2)[C@H](O)C[C@@H]1O [Bimatoprost] | 101
Nc1nnc(-c2cccc(Cl)c2Cl)c(N)n1 [Lamotrigine] | 96.1
CNCC[C@@H](Oc1ccccc1C)c1ccccc1 [Atomoxetine HCl] | 102
Clc1ccc2nsnc2c1NC1=NCCN1 [Tizanidine HCl] | 106
CC(C)c1c(C(=O)Nc2ccccc2)c(-c2ccccc2)c(-c2ccc(F)cc2)n1CC[C@@H](O)C[C@@H](O)CC(=O)O [Atorvastatin calcium] | 98.8
C[C@@H]1CCN(C(=O)CC#N)C[C@@H]1N(C)c1ncnc2[nH]ccc12 [Tofacitinib citrate] | 102
CCN(Cc1ccncc1)C(=O)C(CO)c1ccccc1 (configuration not stated) [Tropicamide] | 102
N=C(N)NC(=O)c1nc(Cl)c(N)nc1N [Amiloride hydrochloride] | 105
NCCCC(O)(P(=O)(O)O)P(=O)(O)O [Alendronate] | 105
CC(=O)Oc1ccccc1C(=O)O [Aspirin] | 105
NC(=O)N1c2ccccc2CC(=O)c2ccccc21 [Oxcarbazepine] | 127
CC(=O)OCC(=O)[C@@]12OC(C)(C)O[C@@H]1C[C@H]1[C@@H]3C[C@H](F)C4=CC(=O)C=C[C@]4(C)[C@@]3(F)[C@@H](O)C[C@@]12C [Fluocinonide] | 88.7

Structure (SMILES) | relative cell viability
CC(=O)[C@H]1CC[C@H]2[C@@H]3CC=C4C[C@@H](O)CC[C@]4(C)[C@H]3CC[C@]12C [Pregnenolone] | 101
CCCOc1ccc(C(=O)OCCN(CC)CC)cc1N [Proparacaine HCl] | 92.4
C=CC[C@@H]1/C=C(\C)C[C@H](C)C[C@H](OC)[C@H]2O[C@@](O)(C(=O)C(=O)N3CCCC[C@H]3C(=O)O[C@H](/C(C)=C/[C@@H]3CC[C@@H](O)[C@H](OC)C3)[C@H](C)[C@@H](O)CC1=O)[C@H](C)C[C@@H]2OC | 106
O=C(Nc1ccc([N+](=O)[O-])cc1Cl)c1cc(Cl)ccc1O [Niclosamide] | 2.9
CCCCCCCCOc1ccccc1C(=O)Nc1ccc(C(=O)OCC[N+](C)(CC)CC)cc1 [Otilonium Bromide] | 105
C#C[C@]1(OC(C)=O)CC[C@H]2[C@@H]3CCC4=C[C@@H](OC(C)=O)CC[C@@H]4[C@H]3CC[C@@]21C [Ethynodiol diacetate] | 110
N[C@@H]1CN(c2c(F)cc3c(=O)c(C(=O)O)cn([C@@H]4C[C@@H]4F)c3c2Cl)CC12CC2 [Sitafloxacin hydrate] | 95.3
CCCCCCNC(=O)n1cc(F)c(=O)[nH]c1=O [Carmofur] | 81.2
CCCC(CCC)C(=O)O [Divalproex sodium] | 106
c1ccc2c(CC3=NCCN3)cccc2c1 [Naphazoline hydrochloride] | 102
C[C@]12CC[C@@H]3c4ccc(O)cc4C[C@@H](CCCCCCCCC[S+]([O-])CCCC(F)(F)C(F)(F)F)[C@H]3[C@@H]1CC[C@@H]2O (some centres not stated) [Fulvestrant] | 117
N=C(N)Nc1ccc(C(=O)Oc2ccc3cc(C(=N)N)ccc3c2)cc1 [Nafamostat mesylate] | 110
Cc1cn([C@H]2C[C@H](N=[N+]=[N-])[C@@H](CO)O2)c(=O)[nH]c1=O [Zidovudine] | 110
O=C(O)Cc1cc(I)c(Oc2ccc(O)c(I)c2)c(I)c1 [Tiratricol] | 103
C[C@@H](Oc1cc(-c2cnn(C3CCNCC3)c2)cnc1N)c1c(Cl)ccc(F)c1Cl [Crizotinib] | 98.6
CC[C@H]1OC(=O)[C@H](C)[C@@H](O[C@H]2C[C@@](C)(OC)[C@@H](O)[C@H](C)O2)[C@H](C)[C@@H](O[C@@H]2O[C@H](C)C[C@H](N(C)C)[C@H]2O)[C@](C)(OC)C[C@@H](C)C(=O)[C@H](C)[C@@H](O)[C@]1(C)O [Clarithromycin] | 100
S=c1[nH]cnc2nc[nH]c12 [Mercaptopurine] | 103
CCOc1nc2cccc(C(=O)OC(C)OC(=O)OC3CCCCC3)c2n1Cc1ccc(-c2ccccc2-c2nn[nH]n2)cc1 (configuration not stated) [Candesartan cilexetil] | 102
NC12CC3CC(CC(C3)C1)C2 [Amantadine hydrochloride] | 101
